Assay results from PubChem BioAssay (EPA / NIEHS).
Active and inactive are the calls of the source. Rule for the calls: active = hit-call score of the fitted dose curve at least 0.9, where 1 is the maximum; inactive = score below 0.9.

Tests used:
[1] = read-out: Interleukin-6 (IL6), IL6 (gene 3569); assay: BSK_CASM3C_IL6: BioMAP Diversity Plus: CASM3C Assay for Interleukin-6 (IL6) Biomarker Activity for (AID 2283040); conditions: primary human coronary artery smooth muscle cells; actives raise or lower the signal
[2] = read-out: Tissue plasminogen activator (tPA), PLAT (gene 5327); assay: BSK_BE3C_tPA: BioMAP Diversity Plus: BE3C Assay for Tissue plasminogen activator (tPA) Biomarker Activity (AID 2283041); conditions: primary human bronchial epithelial cells; actives raise or lower the signal
How it was run: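 Using human lung primary bronchial epithelial cells, tPA was measured by ELISA 24 h after dosing; data fitted relative to DMSO.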

[3] = read-out: Interleukin-8 (IL8), CXCL8 (gene 3576); assay: BSK_CASM3C_IL8: BioMAP Diversity Plus: CASM3C Assay for Interleukin-8 (IL8) Biomarker Activity (AID 2283042); conditions: primary human coronary artery smooth muscle cells; actives raise or lower the signal;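 note: IL-8 protein level quantified by ELISA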
[4] = read-out: Human Leukocyte Antigen - DR isotype (HLADR), HLA-DRA (gene 3122); assay: BSK_CASM3C_HLADR: BioMAP Diversity Plus: CASM3C Assay for Human Leukocyte Antigen - DR isotype (HLADR) Biomarker Activity (AID 2283043); conditions: primary human coronary artery smooth muscle cells; actives raise or lower the signal;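 note: cell-surface HLA-DR protein level quantified by ELISA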
[5] = read-out: Macrophage colony-stimulating factor (MCSF), CSF1 (gene 1435); assay: BSK_CASM3C_MCSF: BioMAP Diversity Plus: CASM3C Assay for Macrophage colony-stimulating factor (MCSF) Biomarker Activity (AID 2283044); conditions: primary human coronary artery smooth muscle cells; actives raise or lower the signal;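 note: M-CSF protein amount quantified by ELISA after 24 h exposure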
[6] = read-out: Low-density lipoprotein receptor (LDLR), LDLR (gene 3949); assay: BSK_CASM3C_LDLR: BioMAP Diversity Plus: CASM3C Assay for Low-density lipoprotein receptor (LDLR) Biomarker Activity (AID 2283045); conditions: primary human coronary artery smooth muscle cells; actives raise or lower the signal;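 note: LDLR protein level on the cell surface quantified by ELISA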
[7] = read-out: Monocyte Chemoattractant Protein-1 (MCP1), CCL2 (gene 6347); assay: BSK_CASM3C_MCP1: BioMAP Diversity Plus: CASM3C Assay for Monocyte Chemoattractant Protein-1 (MCP1) Biomarker Activity (AID 2283046); conditions: primary human coronary artery smooth muscle cells; actives raise or lower the signal;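 note: MCP-1 level quantified by ELISA 24 h after dosing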
[8] = BSK_CASM3C_Proliferation: Cell Proliferation Assessment in the BioMAP Diversity Plus: CASM3C Assay (AID 2283047); conditions: primary human coronary artery smooth muscle cells;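 note: sulforhodamine B total protein stain as relative cell number at 560 nm; sub-confluent cells exposed 48 h before staining; fitted both ways against DMSO so gain or loss of cell number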
[9] = read-out: Monokine induced gamma interferon (MIG), CXCL9 (gene 4283); assay: BSK_CASM3C_MIG: BioMAP Diversity Plus: CASM3C Assay for Monokine induced gamma interferon (MIG) Biomarker Activity (AID 2283048); conditions: primary human coronary artery smooth muscle cells; actives raise or lower the signal;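 note: MIG protein level measured by ELISA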
[10] = read-out: serum amyloid A (SAA), SAA1 (gene 6288); assay: BSK_CASM3C_SAA: BioMAP Diversity Plus: CASM3C Assay for serum amyloid A (SAA) Biomarker Activity (AID 2283049); conditions: primary human coronary artery smooth muscle cells; actives raise or lower the signal;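 note: SAA protein level quantified by ELISA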
[11] = BSK_CASM3C_SRB: Viability Assessment in the BioMAP Diversity Plus: CASM3C Assay (AID 2283050); conditions: primary human coronary artery smooth muscle cells;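 note: cells exposed to compound for 24 h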
[12] = read-out: Thrombomodulin, THBD (gene 7056); assay: BSK_CASM3C_Thrombomodulin: BioMAP Diversity Plus: CASM3C Assay for Thrombomodulin Biomarker Activity (AID 2283051); conditions: primary human coronary artery smooth muscle cells; actives raise or lower the signal;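 note: thrombomodulin protein level measured by ELISA 24 h after dosing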
[13] = read-out: Tissue Factor, F3 (gene 2152); assay: BSK_CASM3C_TissueFactor: BioMAP Diversity Plus: CASM3C Assay for Tissue Factor Biomarker Activity (AID 2283052); conditions: primary human coronary artery smooth muscle cells; actives raise or lower the signal;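 note: cell surface tissue factor protein level read by ELISA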
[14] = read-out: Interferon-gamma inducible Protein 10 (IP10), CXCL10 (gene 3627); assay: BSK_hDFCGF_IP10: BioMAP Diversity Plus: hDFCGF Assay for Interferon-gamma inducible Protein 10 (IP10) Biomarker Activity (AID 2283053); conditions: primary human foreskin fibroblasts; actives raise or lower the signal
How it was run: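 Chemical-treated human skin fibroblasts (primary) were sampled at 24 h for IP-10 by ELISA. Both increases and decreases relative to DMSO were scored.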

[15] = read-out: Urokinase-type plasminogen activator receptor (uPAR), PLAUR (gene 5329); assay: BSK_CASM3C_uPAR: BioMAP Diversity Plus: CASM3C Assay for Urokinase-type plasminogen activator receptor (uPAR) Biomarker Activity (AID 2283054); conditions: primary human coronary artery smooth muscle cells; actives raise or lower the signal;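 note: cell-surface uPAR protein level quantified by ELISA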
[16] = read-out: Vascular cell adhesion molecule 1 (VCAM1), VCAM1 (gene 7412); assay: BSK_CASM3C_VCAM1: BioMAP Diversity Plus: CASM3C Assay for Vascular cell adhesion molecule 1 (VCAM1) Biomarker Activity (AID 2283055); conditions: primary human coronary artery smooth muscle cells; actives raise or lower the signal;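 note: VCAM-1 protein level quantified by ELISA on the cells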
[17] = read-out: Collagen III, COL3A1 (gene 1281); assay: BSK_hDFCGF_CollagenIII: BioMAP Diversity Plus: hDFCGF Assay for Collagen III Biomarker Activity (AID 2283056); conditions: primary human foreskin fibroblasts; actives raise or lower the signal
How it was run: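 Human foreskin fibroblast primary cultures sampled 24 h after dosing; Collagen III quantified by ELISA. Signal fitted bidirectionally against DMSO baseline.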

[18] = read-out: Epidermal growth factor receptor (EGFR), EGFR (gene 1956); assay: BSK_hDFCGF_EGFR: BioMAP Diversity Plus: hDFCGF Assay for Epidermal growth factor receptor (EGFR) Biomarker Activity (AID 2283057); conditions: primary human foreskin fibroblasts; actives raise or lower the signal
How it was run: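 Cell-based multiplexed assay in primary human foreskin fibroblasts. EGFR is read by ELISA 24 h after treatment and compared with DMSO controls.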

[19] = read-out: Interleukin-8 (IL8), CXCL8 (gene 3576); assay: BSK_hDFCGF_IL8: BioMAP Diversity Plus: hDFCGF Assay for Interleukin-8 (IL8) Biomarker Activity (AID 2283058); conditions: primary human foreskin fibroblasts; actives raise or lower the signal
How it was run: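 Primary human foreskin fibroblasts (hDFCGF system) dosed with chemical; IL-8 measured by ELISA 24 hours later. Bidirectional curve fitting relative to DMSO baseline; cytotoxicity tracked in parallel cultures by SRB total protein staining.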

[20] = BSK_hDFCGF_Proliferation: Cell Proliferation Assessment in the BioMAP Diversity Plus: hDFCGF Assay (AID 2283059); conditions: primary human foreskin fibroblasts;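 note: curves fitted for both rise and fall of signal versus DMSO baseline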
How it was run: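 Steps: dose primary human dermal fibroblasts (foreskin); […] fix in 10% TCA; stain with 0.1% SRB; read 560 nm; fit gain or loss of signal against DMSO.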

Measured: AC50

COc1ccc2c(c1)c(CC(=O)O)c(C)n2C(=O)c1ccc(Cl)cc1
active: [17] 20 µM | [20] 13.1 µM
inactive: all other assays above

Cc1ccc2ncccc2c1
inactive: all assays above

COc1cc(S(=O)(=O)O)c(C)cc1N=Nc1c(O)ccc2cc(S(=O)(=O)O)ccc12
inactive: all assays above

c1cc(-c2ccncc2)ccn1
inactive: all assays above

CC(C)(C)c1cc(O)c(C(C)(C)C)cc1O
active: [2] 15.7 µM | [12] 4.92 µM | [14] 20 µM | [17] 9.11 µM | [20] 29.1 µM
inactive: all other assays above

CN1CCCC1=O
inactive: all assays above

Nc1ccccc1N
active: [16] 4.05 µM | [20] 16 µM
inactive: all other assays above

COCCOC[C@H](CC1(C(=O)NC2CCC(C(=O)O)CC2)CCCC1)C(=O)Oc1ccc2c(c1)CCC2 (stereo not given in full)
inactive: all assays above

CCOc1ccc2c(c1)C(C)=CC(C)(C)N2
active: [14] 20 µM | [17] 15.1 µM | [20] 24.3 µM
inactive: all other assays above

C=CCc1ccc(O)c(OC)c1
inactive: all assays above

Cc1cccc([N+](=O)[O-])c1C
inactive: all assays above

O=C(O)CCCCC(=O)O
inactive: all assays above

CCCCCCC(=O)OCC
inactive: all assays above

COCCOCCOC
active: [17] 0.148 µM
inactive: all other assays above

CC1=C(/C=C/C(C)=C/C=C/C(C)=C/CO)C(C)(C)CCC1
active: [8] 20.9 µM | [12] 12.2 µM | [14] 27.4 µM | [18] 27.8 µM | [20] 12.4 µM
inactive: all other assays above

CCOC(=O)CCC(=O)OCC
inactive: all assays above

C[Si]1(C)O[Si](C)(C)O[Si](C)(C)O[Si](C)(C)O1
inactive: all assays above

CCCCCCCC=O
inactive: all assays above

Oc1ccc2c(c1)OC[C@@H](N1CCC(O)(c3ccc(F)cc3)CC1)[C@H]2O
inactive: all assays above

COc1ccc(C)cc1N
inactive: all assays above

Cc1cc(=O)[nH]c(=S)[nH]1
inactive: all assays above

Cc1nc(C)nc(N2C[C@@H](C)N(c3ccnc([C@@H](C)O)n3)[C@@H](C)C2)n1
inactive: all assays above

Nc1ccc(S(=O)(=O)c2ccc(N)cc2)cc1
inactive: all assays above

CCCCCCCCCCCCCO
inactive: [1] | [3] | [4] | [6] | [9] | [10] | [13] | [15] | [18]
active: [2] 26.9 µM | [5] 34.5 µM | [7] 33.3 µM | [8] 34.2 µM | [11] 34.4 µM | [12] 20.6 µM | [14] 13.2 µM | [16] 28.3 µM | [17] 12.9 µM | [19] 29.9 µM | [20] 8.61 µM

CCCCc1ccc2c(n1)[C@@H](c1ccc(OC)cc1C[C@H](C)C(=O)O)[C@H](C(=O)O)[C@H]2c1ccc2c(c1)OCO2
inactive: all assays above

Oc1ccc2ccccc2c1N=Nc1ccccc1
active: [12] 1.36 µM | [20] 5.03 µM
inactive: all other assays above

CCCCCCCCCCO
inactive: all assays above

CCCCCCOCCO
inactive: all assays above
